The values that follow come from PubChem BioAssay (Tox21).

Test [1] in a line: qHTS assay to identify small molecule agonists of the sonic hedgehog signaling (Shh) pathway (AID 1259368).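 Also: NIH/3T3-derived 3T3Gli1-Luc cells carrying a stable Gli1-driven firefly luciferase reporter; series mostly up to about 92 µM; nearly all actives have a fitted effect of over 15% in size.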 Put shortly:
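Hedgehog pathway agonism scored by increased firefly luciferase luminescence in 3T3Gli1-Luc cells treated 24 hr at 37 C; detection used a 30 min room-temperature reagent incubation.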
In general terms: Quantitative high-throughput screening tests each substance at several concentrations.

Test [2] can be described thus: qHTS assay to identify small molecule antagonists of the sonic hedgehog signaling (Shh) pathway (AID 1259369). Also: nearly all actives have a fitted effect of over 45% in size. Also: potency is read from the fitted curve at half-maximal effect. Put shortly:
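NIH/3T3 stable Gli1-Luc clone, 2,000 cells/well, 4hr settle; cpd + conditioned medium 24hr; Luc reagent 30min RT; luminescence.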

Test [3] has as its target Estrogen receptor beta (Homo sapiens) (UniProt Q92731). The test can be described thus: qHTS assay to identify small molecule agonists of the estrogen receptor beta (ER-beta) signaling pathway (AID 1259377; active = well fitted activation curve with a large enough effect in the signal ratio in the repeat runs, not every such curve was filed as active; the % refers to the signal ratio). Put shortly:
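Beta-lactamase reporter readout: fluorescence of LiveBLAzer B/G FRET substrate after 2 h at room temperature, following 16 h compound treatment of ER-beta-UAS-bla HEK293T cells at 37C in 2% charcoal-stripped FBS medium.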

For test [4] the target is unchanged. Briefly: qHTS assay to identify small molecule antagonists of the estrogen receptor beta (ER-beta) signaling pathway (AID 1259378; active = well fitted inhibition curve with a large enough effect in the signal ratio in the repeat runs, not every such curve was filed as active; the % refers to the signal ratio). In outline:
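ER-beta-UAS-bla HEK293T cells in 2% charcoal-stripped FBS medium treated with compound plus 1nM final 17-beta-estradiol for 16 hr at 37C. Beta-lactamase reporter read by FRET substrate fluorescence after 2 hours at room temperature.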

Test [5] is described as follows: qHTS assay to identify small molecule agonists of the androgen receptor (AR) signaling pathway in the presence of an antagonist - cell viability counter screen (AID 1259379; active = well fitted curve in the direction sought with a large enough effect in the repeat runs; an effect the other way counts as inactive or inconclusive;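 also: MDA-kb2 human breast cancer cells carrying an MMTV luciferase reporter; series mostly up to about 92 µM; nearly all actives have a fitted effect of over 25% in size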). In outline: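 MDA-kb2 viability measured by CellTiter-Fluor fluorescence in the same wells as the luciferase signal; nilutamide 3.0uM final; 15-point compound titration; 16 hr at 37C.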
Test [6] in a line: qHTS assay to identify small molecule agonists of the estrogen receptor beta (ER-beta) signaling pathway - cell viability counter screen (AID 1259380; active = well fitted curve in the direction sought with a large enough effect in the repeat runs; an effect the other way counts as inactive or inconclusive; also: nearly all actives have a fitted effect of over 30% in size). In outline:
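Measured: luminescence from CellTiter-Glo after 30 min at room temperature, added to wells already read for the LiveBLAzer FRET reporter (2 hr substrate); ER-beta-UAS-bla HEK293T cells had 16 hr compound treatment at 37C, 5% CO2.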

Test [7] can be described thus: qHTS assay to identify small molecule antagonists of the estrogen receptor beta (ER-beta) signaling pathway - cell viability counter screen (AID 1259382; active = well fitted curve in the direction sought with a large enough effect in the repeat runs; an effect the other way counts as inactive or inconclusive; also: series mostly up to about 92 µM; nearly all actives have a fitted effect of over 55% in size). Put shortly: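 Readout: luminescence, CellTiter-Glo, same wells as bla assay. System: ER-beta-UAS-bla GripTite HEK293T, 2% charcoal-stripped FBS. Exposure: compounds plus 1nM 17-beta-estradiol, 16 hr, 37C.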
Test [8] can be described thus: qHTS assay to identify small molecule agonists or antagonists of the thyroid stimulating hormone receptor (TSHR) signaling pathway - wild type cell line counter screen (AID 1259384). Put shortly:
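Wild-type Hek293 cells, 800/well, 18 h at 37C, then compound with Ro20-1724 for 30 min RT. cAMP by HTRF (cAMP-d2/anti-cAMP cryptate), 1 h RT, fluorescence read. 15 concentrations, triplicates.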

Test [9] deals with Estrogen receptor (Homo sapiens) (UniProt P03372). The test can be described thus: qHTS assay to identify small molecule agonists of the estrogen receptor alpha (ER-alpha) signaling pathway in the presence of an antagonist (AID 1259383). Also: top concentration of the series differs between compounds; nearly all actives have a fitted effect of over 15% in size. Put shortly:
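Quantitative HTS confirmation: compounds titrated at 15 concentrations onto estrogen-deprived VM7Luc4E2 cells carrying a four-ERE luciferase construct, with ICI-182,780 present at 10.0nM final. Signal is luminescence after 22hr exposure.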

Test [10] concerns the target Androgen receptor (Homo sapiens) (UniProt P10275). The test can be described thus: qHTS assay to identify small molecule agonists of the androgen receptor (AR) signaling pathway in the presence of an antagonist (AID 1259381). Also: nearly all actives have a fitted effect of over 15% in size. Put shortly: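 Luminescent ONE-Glo read, 30min at room temperature, follows 16hr compound exposure (15 concentrations) of MDA-kb2 cells at 37C, 0% CO2, with nilutamide added at 3.0uM final.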

Unmarked numbers belong to inactive results. Records with an inconclusive call do not appear. Calls of active or inactive are those of the source. Unless noted, calls follow the shape of the full dose curve.

Chain of Estrogen receptor beta (Homo sapiens) (Q92731 whole entry, looked up): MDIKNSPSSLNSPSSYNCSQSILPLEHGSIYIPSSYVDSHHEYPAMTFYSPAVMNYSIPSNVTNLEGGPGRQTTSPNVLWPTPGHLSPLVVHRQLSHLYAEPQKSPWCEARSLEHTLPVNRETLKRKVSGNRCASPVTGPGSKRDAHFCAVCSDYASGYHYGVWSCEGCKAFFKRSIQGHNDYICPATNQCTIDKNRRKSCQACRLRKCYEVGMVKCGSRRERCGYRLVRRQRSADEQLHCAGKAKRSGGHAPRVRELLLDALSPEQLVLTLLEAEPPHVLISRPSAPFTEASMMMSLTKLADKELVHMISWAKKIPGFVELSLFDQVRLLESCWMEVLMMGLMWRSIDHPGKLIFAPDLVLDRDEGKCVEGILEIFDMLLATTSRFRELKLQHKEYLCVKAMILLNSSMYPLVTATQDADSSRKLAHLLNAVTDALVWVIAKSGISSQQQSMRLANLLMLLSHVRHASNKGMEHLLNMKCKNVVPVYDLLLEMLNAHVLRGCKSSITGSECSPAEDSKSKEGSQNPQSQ
Chain of Androgen receptor (Homo sapiens) (P10275 whole entry, looked up): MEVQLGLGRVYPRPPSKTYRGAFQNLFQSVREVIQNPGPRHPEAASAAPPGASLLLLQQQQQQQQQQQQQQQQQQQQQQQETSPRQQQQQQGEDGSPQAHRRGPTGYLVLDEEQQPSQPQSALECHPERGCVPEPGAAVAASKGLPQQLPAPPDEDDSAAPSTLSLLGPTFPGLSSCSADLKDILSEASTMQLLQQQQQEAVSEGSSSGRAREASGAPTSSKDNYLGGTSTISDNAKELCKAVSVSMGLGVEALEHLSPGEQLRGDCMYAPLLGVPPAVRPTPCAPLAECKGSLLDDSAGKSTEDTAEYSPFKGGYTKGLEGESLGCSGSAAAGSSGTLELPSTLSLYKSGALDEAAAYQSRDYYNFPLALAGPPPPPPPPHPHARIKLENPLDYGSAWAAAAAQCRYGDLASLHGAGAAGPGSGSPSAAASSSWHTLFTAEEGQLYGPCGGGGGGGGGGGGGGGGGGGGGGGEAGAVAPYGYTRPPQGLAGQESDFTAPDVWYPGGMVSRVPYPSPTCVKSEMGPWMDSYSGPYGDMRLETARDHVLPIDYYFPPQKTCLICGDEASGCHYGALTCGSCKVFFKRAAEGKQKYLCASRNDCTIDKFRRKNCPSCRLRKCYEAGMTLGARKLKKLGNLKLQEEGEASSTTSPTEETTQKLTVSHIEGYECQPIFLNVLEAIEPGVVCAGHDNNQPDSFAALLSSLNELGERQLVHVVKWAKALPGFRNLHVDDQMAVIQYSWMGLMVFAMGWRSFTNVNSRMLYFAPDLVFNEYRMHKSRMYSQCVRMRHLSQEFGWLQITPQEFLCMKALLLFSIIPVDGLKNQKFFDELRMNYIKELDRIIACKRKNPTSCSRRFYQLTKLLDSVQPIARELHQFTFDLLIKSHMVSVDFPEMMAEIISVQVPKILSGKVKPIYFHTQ
Chain of Estrogen receptor (Homo sapiens) (P03372 whole entry, looked up): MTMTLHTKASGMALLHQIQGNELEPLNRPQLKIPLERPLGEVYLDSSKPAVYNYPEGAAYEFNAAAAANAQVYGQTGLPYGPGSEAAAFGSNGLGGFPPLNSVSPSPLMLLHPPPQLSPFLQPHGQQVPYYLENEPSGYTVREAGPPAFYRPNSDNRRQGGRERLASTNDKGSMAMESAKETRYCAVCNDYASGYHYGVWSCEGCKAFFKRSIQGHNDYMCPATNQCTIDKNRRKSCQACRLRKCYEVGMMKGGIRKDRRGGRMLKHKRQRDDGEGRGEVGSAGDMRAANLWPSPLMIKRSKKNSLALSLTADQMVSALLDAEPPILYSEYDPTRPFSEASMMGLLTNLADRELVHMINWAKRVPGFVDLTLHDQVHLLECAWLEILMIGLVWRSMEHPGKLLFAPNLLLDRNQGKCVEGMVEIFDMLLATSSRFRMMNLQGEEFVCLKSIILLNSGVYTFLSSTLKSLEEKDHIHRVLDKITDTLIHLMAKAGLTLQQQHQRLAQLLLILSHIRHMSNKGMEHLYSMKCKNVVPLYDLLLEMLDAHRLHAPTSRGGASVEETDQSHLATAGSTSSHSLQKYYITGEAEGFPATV

As for `c1ccc(CCCc2ccccn2)cc1`, the Potency result in test [1], in test [2], in [4], in [5], in [6] and in test [7] was “inactive” each time. For the same compound, the compound was classed as inactive in [3] and in test [8].

Take `CO[Si](OC)(OC)OC`: the Potency result in [1], in test [2], in [4], in test [5], in test [6] and in test [7] was “inactive” throughout. In addition, the call in [3] and in test [8] was inactive.

Regarding `CCO[Si](C)(OCC)OCC`, the Potency result in test [1], in [2], in test [5], in test [6], in [7] and in test [9] was “inactive” throughout. The result in test [3] and in test [8] was inactive.

Consider `O=C1CC2(CCCC2)CC(=O)N1`, for which the Potency result in test [1], in test [2], in test [5], in test [6], in test [10] and in test [7] was “inactive” throughout. Also, the Potency result in [9] is “inactive”. Besides, the compound was called inactive in [3] and in test [8].

For the compound `C1=C\CC/C=C\CC/C=C\CC/1`, the Potency result in [1], in test [2], in [5], in test [6] and in [7] was “inactive” throughout. The result in [3] was inactive.

`O=Cc1ccccc1[N+](=O)[O-]`: the Potency result in [1], in test [2], in [5], in [6], in test [7] and in test [9] was “inactive” each time. For the same compound, the outcome in test [3] and in [8] was inactive.

For `Cc1onc(-c2ccccc2)c1-c1ccc(S(N)(=O)=O)cc1`, the Potency entry in [1], in test [5], in test [6] and in test [7] was “inactive” throughout. For the same compound, the Potency in [2] was 18.8 µM (active). Besides, the compound was called inactive in [3] and in test [8].

Turning to `C[C@H]1O[C@@H](n2cc(F)c(=O)[nH]c2=O)[C@H](O)[C@@H]1O`, the Potency result in [1], in test [2], in [5], in test [6] and in test [7] was “inactive” each time. Also, the compound was called inactive in test [3] and in test [8].

Consider `CCC(C(=O)NC(N)=O)c1ccccc1` (centres undefined), for which the Potency result in [1], in test [2], in [5], in test [6], in test [7] and in test [9] was “inactive” in each case. Moreover, the result in [3] and in test [8] was inactive.

As to `CC(C)(C)OC(=O)N1C[C@@H](F)C[C@H]1C(=O)O`, the Potency entry in test [1], in test [2], in test [5], in test [6], in test [7] and in [9] was “inactive” each time. For the same compound, the call in test [3] and in test [8] was inactive.

Take `CC(=O)N[C@@H](CCC(N)=O)C(=O)O`: the Potency result in test [1], in test [2], in test [5], in test [7] and in [9] was “inactive” throughout. Also, the outcome in [3] was inactive.

With `CCC(=O)/C=C/c1ccc(OC)cc1`, the Potency entry in test [1], in test [2], in test [5], in test [6], in test [7] and in test [9] was “inactive” each time. The compound was called inactive in [3].

In the case of `CC(C)[C@H](N)C(=O)OCCOCn1cnc2c(=O)[nH]c(N)nc21`, the Potency result in [1], in [2], in test [5], in test [6], in test [7] and in test [9] was “inactive” in each case. Moreover, the outcome in test [3] and in test [8] was inactive.

`Nc1nc(F)nc2c1ncn2[C@@H]1O[C@H](CO)[C@@H](O)[C@@H]1O`: the Potency result in test [1], in [2], in test [5], in test [6], in test [7] and in test [9] was “inactive” throughout. Further, the call in test [3] and in test [8] was inactive.

Consider `CC12CCC(CC1=O)C2(C)C` (centres undefined), for which the Potency result in [1], in test [2], in test [5], in [6], in [7] and in test [9] was “inactive” in each case. In addition, the outcome in test [3] and in test [8] was inactive.

As for `OCc1ccccn1`, the Potency entry in test [1], in test [2], in [5], in [6], in [7] and in test [9] was “inactive” in each case. In addition, the compound was called inactive in test [3] and in test [8].

As to `O=[N+]([O-])c1ccc(Oc2ccc([N+](=O)[O-])cc2)cc1`, the Potency entry in test [1], in [2], in test [5], in test [6], in test [7] and in test [9] was “inactive” each time. For the same compound, the outcome in test [3] was inactive.

Consider `CC1=CC(=O)CCC1`, for which the Potency entry in [1], in [2], in [5], in test [6] and in test [7] was “inactive” throughout. Besides, the call in test [3] and in [8] was inactive.

As to `O=C(O)c1ccc[n+]([O-])c1`, the Potency result in test [1], in [2], in [5], in test [6], in test [10] and in test [7] was “inactive” in each case. Further, in test [9], the Potency entry was “inactive”. The compound was classed as inactive in [3] and in [8].

In the case of `O=C(O)CCNC(=O)c1ccc(N=Nc2ccc(O)c(C(=O)O)c2)cc1`, the Potency entry in test [1], in test [2], in test [4], in test [6], in test [7] and in test [9] was “inactive” each time. Further, the compound was classed as inactive in test [3] and in test [8].

For `O=C1OC(=O)c2cc([N+](=O)[O-])ccc21`, the Potency entry in [1], in test [2], in [5], in [6], in test [7] and in test [9] was “inactive” in each case. In addition, the compound was classed as inactive in test [3] and in test [8].

For `O=C(CCOCCOCCOCCOCCC(=O)Nc1c(I)cc(I)c(C(=O)O)c1I)Nc1c(I)cc(I)c(C(=O)O)c1I`, the Potency result in test [1], in test [2], in test [5], in [6], in test [10] and in test [7] was “inactive” throughout. Besides, in test [9], the Potency entry was “inactive”. Also, the call in test [3] and in test [8] was inactive.

On to `Nc1nc2c(ncn2CCC(CO)CO)c(=O)[nH]1`, for which the Potency entry in test [1], in test [2], in test [5], in test [6], in test [7] and in test [9] was “inactive” each time. In addition, the outcome in [3] and in test [8] was inactive.

Consider `O=c1[nH]c2ccccc2c(=O)n1CCCl`, for which the Potency result in test [1], in test [2], in test [5], in test [6], in [10] and in test [7] was “inactive” throughout. The outcome in [3] and in test [8] was inactive.

`CCC(C)OC(=O)N1CCCCC1CCO` (centres undefined): the Potency entry in test [1], in test [2], in test [5], in test [6] and in [7] was “inactive” in each case. Also, the result in test [3] and in test [8] was inactive.

For `CN1[C@@H]2CC[C@H]1CC(NC(=O)n1c(=O)[nH]c3ccccc31)C2` (some centres undefined), the Potency entry in test [1], in test [2], in test [4], in test [6], in test [10] and in test [7] was “inactive” each time. Moreover, the Potency entry in test [9] is “inactive”. Also, the compound was classed as inactive in [3].

With `C[N+](C)(C)CC[N+]1(C)Cc2c(Cl)c(Cl)c(Cl)c(Cl)c2C1`, the Potency result in [1], in test [2], in test [5], in test [6], in test [7] and in [9] was “inactive” throughout. Further, the compound was classed as inactive in [3] and in [8].
